We go through 40 sequences from the OligoGym collection.
Also: reference of the scale not given here.

The first assay has as its target IFI44L. The assay is described as follows: pooled miR-30 sensor sort-seq; sequence = guide strand. Particulars: shRNA.
For TTTATGGACATTCATGACCCGG, the sensor-assay potency score (higher = more potent) is -1.2.

In turn, TTTGTGAACTTGCTTCACTTTT came in with a sensor-assay potency score (higher = more potent) of -0.819.

On to TTATGGACATTCATGACCCGGC, for which the sensor-assay potency score (higher = more potent) is -0.0543.

Regarding TTTCGATAAACGACACACCAGT, the sensor-assay potency score (higher = more potent) is -0.943.

For the sequence TAGCATTTTATGGACATTCATG, the sensor-assay potency score (higher = more potent) was -1.18.

For the sequence TATGTCGTCTAGGTTATCCTTA, the sensor-assay potency score (higher = more potent) was 0.221.

TTCTTTGTGAACTTGCTTCACT had a sensor-assay potency score (higher = more potent) of 0.156.

For TACTTCTTTGTGAACTTGCTTC, the sensor-assay potency score (higher = more potent) turned out to be 0.0933.

As to TAATACTTCTTTGTGAACTTGC, the sensor-assay potency score (higher = more potent) was 0.781.

As to TTGAAGTGAAAACCATAGGGAA, the sensor-assay potency score (higher = more potent) was -0.486.

For the sequence TTGTCTTGAAGAACCTCACTGC, the sensor-assay potency score (higher = more potent) came out at 0.709.

The target of a further assay is IFLTD1. Described as above. As to conditions: shRNA.
TTGAATAATACTAACCATCTGC displayed a sensor-assay potency score (higher = more potent) of 0.269.

The sequence TTGTCCATTCACATTTTGCTGG had a sensor-assay potency score (higher = more potent) of -0.587.

Consider TTGCTCTAAACTTGTCTTGTTC, for which the sensor-assay potency score (higher = more potent) is -0.614.

Take TATAGTTACTCTACTAATCTGA: the sensor-assay potency score (higher = more potent) turned out to be 0.529.

For TCTTCTTTTTCTTAGACCCTGA, the sensor-assay potency score (higher = more potent) is -0.319.

In the case of TAGACAGATAGTAACCAAGAGG, the sensor-assay potency score (higher = more potent) is -1.22.

TTTTCCACTCTGGAACAGCTAC gave a sensor-assay potency score (higher = more potent) of -0.846.

In the case of TTGAGATATCTTTCTTAGGTTG, the sensor-assay potency score (higher = more potent) is -0.851.

Sequence TAATTTGAGATATCTTTCTTAG gave a sensor-assay potency score (higher = more potent) of -0.577.

TAAGTTTCTTTGAATCACCAAA yielded a sensor-assay potency score (higher = more potent) of -0.981.

In the case of TTGTTATACAATCAGGACTTGC, the sensor-assay potency score (higher = more potent) was -1.51.

Regarding TTGCTTTTCTAGTAGCTGGTTG, the sensor-assay potency score (higher = more potent) was -0.208.

Another assay concerns the target IFNA17. Described as above. Particulars: shRNA.
The sequence TCTGAGGCAGATCACAGCCTAG came in with a sensor-assay potency score (higher = more potent) of -1.69.

With TTGCTGGTAAAGTTCAGTGGAA, the sensor-assay potency score (higher = more potent) was -0.731.

As to TATCACACATGCTTCCAGGTTA, the sensor-assay potency score (higher = more potent) came out at 0.103.

Consider TTCCAGGTTATTCAGTTGCTGG, for which the sensor-assay potency score (higher = more potent) was -1.21.

In turn, TGTATTTCTTCTCTGTTAGATA had a sensor-assay potency score (higher = more potent) of -1.15.

For the sequence TCTTCCATCCCAACCTCCTGTA, the sensor-assay potency score (higher = more potent) was -0.396.

Sequence TAGAGAACAGATGGATTTGTAG gave a sensor-assay potency score (higher = more potent) of -0.448.

As for TCTTCTGGAACTGGTTGCCATC, the sensor-assay potency score (higher = more potent) was -1.69.

On to TATTTTTTGCAAGTTTGTTGAA, for which the sensor-assay potency score (higher = more potent) is -0.556.

In turn, TTCTCTGTTAGATAAAGAGTGA registered a sensor-assay potency score (higher = more potent) of -0.598.

The next assay deals with IFT52. The description is as above. As to conditions: shRNA.
In the case of TTTGGCATCCTGTTGGTCCTTT, the sensor-assay potency score (higher = more potent) is 0.0621.

For the sequence TTTCACATTTAGCTGCTCGTGA, the sensor-assay potency score (higher = more potent) worked out at 0.557.

In turn, TAATCCACAGTTTTACTCCATT displayed a sensor-assay potency score (higher = more potent) of -1.37.

TGAACATGTGACATGAACCAAG yielded a sensor-assay potency score (higher = more potent) of -0.609.

In the case of ATATTGATCACTGAACATGTGA, the sensor-assay potency score (higher = more potent) was -0.0473.

TTCTTCAGTACACTTATTGGTA: the sensor-assay potency score (higher = more potent) was -0.369.

The sequence TATTCTTCTAGTAAAAAGTTAA yielded a sensor-assay potency score (higher = more potent) of -1.44.
